Assay results taken from the supplement of paper PMC4723716.

Test system: Plasmodium falciparum NF54 gametocytes
Assay: viability index relative to DMSO control (fraction); higher = less gametocyte killing
Details: 12.5 µM, incubation time: 72 h
Summary of the method: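 The viability index was calculated as the gametocyte particle count over the plate mean of solvent-only wells. For this, P. falciparum NF54 gametocytes of every stage (I–V) were held with compound at 12.5 µM for 72 hr at 37°C under low oxygen in 384-well plates. MitoTracker Red CMXRos staining for 20 min was followed by transfer of 5 µl into 40 µl of 500 nM dye in serum-free medium, with three fields imaged after 30 min.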

[1] = gametocyte stage: Stage I viability index
[2] = gametocyte stage: Stage II viability index
[3] = gametocyte stage: Stage III viability index
[4] = gametocyte stage: Stage IV viability index
[5] = gametocyte stage: Stage V viability index

Row | SMILES | viability index [1] | viability index [2] | viability index [3] | viability index [4] | viability index [5]
1 | CCCCCCc1cc(O)c2c3c(c(=O)oc2c1)CCC(C)C3 (stereo not given) | 0.291 | 0.329 | 0.578 | 0.608 | 0.74
2 | Oc1ccc(Br)cc1CN1CCN(Cc2ccc(Cl)cc2)CC1 | 0.0201 | 0.0916 | 0.422 | 0.595 | 0.455
3 | COc1ccc(CN2CCN(Cc3ccccc3)CC2)c(O)c1 | 0.0656 | 0.0974 | 0.362 | 0.57 | 0.494
4 | O=C(CCc1ccco1)NC1CCN(CC2(c3ccc(Cl)cc3)CCC2)CC1 | 0.103 | 0.412 | 0.854 | 0.903 | 1.05
5 | Oc1ccc(C(=C(Cl)Cl)c2ccc(O)cc2)cc1 | 0.596 | 0.301 | 0.741 | 0.756 | 0.584
6 | Oc1ccc(Br)cc1CN1CCN(Cc2cccc(F)c2)CC1 | 0.0385 | 0.0899 | 0.0787 | 0.196 | 0.273
7 | C=CC12CCN(CC1)C(C(O)c1ccnc3ccc(OC)cc13)C2 (stereo not given) | 1.08 | 1.08 | 1.13 | 0.976 | 1.1
8 | COc1cc(CNCCc2ccc(Cl)cc2)cc(OC)c1O | 0.049 | 0.44 | 0.801 | 1.01 | 0.896
9 | CCCc1cc(O)c2c3c(c(=O)oc2c1)CN(C)CC3 | 0.134 | 0.296 | 0.649 | 0.827 | 0.637
10 | CCOc1c(Cl)cc(CNC(C)C(O)c2ccccc2)cc1OC (stereo not given) | 0.0917 | 0.317 | 0.584 | 0.754 | 1.14
11 | CN(N=O)C1=C(NC2CCCCC2)C(=O)c2ccccc2C1=O | 0.00787 | 0.0183 | 0.309 | 0.456 | 0.234
12 | CCOc1cc(CNC(C)C(O)c2ccccc2)cc(Cl)c1OCC (stereo not given) | 0.137 | 0.337 | 0.634 | 0.729 | 0.791
